# Measurements as given in PubChem BioAssay (EPA / NIEHS).
# Inconclusive results are not listed. The source made the active and inactive calls. How the source made its calls, unless noted: active means hit-call score of the fitted dose curve at least 0.9, where 1 is the maximum; inactive means score below 0.9.
# Tests used:
# [1] = biological target: Nucleoli Translocation, AR (gene 367) (UniProt P10275); experiment: UPITT_HCI_U2OS_AR_TIF2_Nucleoli_Antagonist: University of Pittsburgh U2OS Androgen Receptor-Transcriptional Intermediary Factor 2 (AR-TIF2) Antagonism High Content Imaging Assay for Nucleoli Translocation (AID 2283997; active means hit-call score of the fitted dose curve at least 0.9, where 1 is the maximum)
# Nucleoli Translocation, AR (gene 367), sequence (P10275 whole entry, looked up, the tested form may be a part): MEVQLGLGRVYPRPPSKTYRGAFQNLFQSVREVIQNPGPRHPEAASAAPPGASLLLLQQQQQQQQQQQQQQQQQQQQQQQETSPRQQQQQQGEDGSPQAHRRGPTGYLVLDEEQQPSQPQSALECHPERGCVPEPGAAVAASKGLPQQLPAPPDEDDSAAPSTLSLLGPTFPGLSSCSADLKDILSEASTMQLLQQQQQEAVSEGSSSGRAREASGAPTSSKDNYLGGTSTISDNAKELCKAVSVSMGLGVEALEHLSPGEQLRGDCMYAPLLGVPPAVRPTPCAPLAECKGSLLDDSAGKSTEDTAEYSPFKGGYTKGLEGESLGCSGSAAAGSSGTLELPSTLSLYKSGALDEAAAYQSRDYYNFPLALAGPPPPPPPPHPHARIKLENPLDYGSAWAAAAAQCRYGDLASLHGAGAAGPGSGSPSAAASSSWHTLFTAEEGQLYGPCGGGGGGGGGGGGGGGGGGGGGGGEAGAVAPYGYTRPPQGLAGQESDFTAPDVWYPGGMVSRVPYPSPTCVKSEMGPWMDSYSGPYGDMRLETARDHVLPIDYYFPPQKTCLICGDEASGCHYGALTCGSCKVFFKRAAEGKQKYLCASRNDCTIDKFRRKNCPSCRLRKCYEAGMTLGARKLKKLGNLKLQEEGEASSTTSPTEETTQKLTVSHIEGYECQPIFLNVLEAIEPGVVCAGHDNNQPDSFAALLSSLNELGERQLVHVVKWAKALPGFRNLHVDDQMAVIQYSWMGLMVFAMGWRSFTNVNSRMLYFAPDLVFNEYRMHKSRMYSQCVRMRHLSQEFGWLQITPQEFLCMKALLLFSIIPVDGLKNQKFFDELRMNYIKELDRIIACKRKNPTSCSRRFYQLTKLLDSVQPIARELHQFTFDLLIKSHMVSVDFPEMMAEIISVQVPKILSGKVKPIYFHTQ
# In short: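 Compounds are added at 20 uM final concentration in 0.2% DMSO to U2OS cells carrying AR-RFP and TIF2-GFP fusions. Nucleolar AR-RFP fluorescence is then quantified by automated imaging. Antagonism is fitted positively against DHT baseline.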
# [2] = biological target: Nucleoli Translocation, AR (gene 367) (UniProt P10275); experiment: UPITT_HCI_U2OS_AR_TIF2_Nucleoli_Agonist: University of Pittsburgh U2OS Androgen Receptor-Transcriptional Intermediary Factor 2 (AR-TIF2) Agonism High Content Imaging Assay for Nucleoli Translocation (AID 2283998; active means hit-call score of the fitted dose curve at least 0.9, where 1 is the maximum)
# In short: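 Cells express human AR fused to red fluorescent protein and TIF2 fused to GFP. Red fluorescence in the nucleolar region was quantified by high-content imaging and fitted as gain-of-signal against a DMSO baseline. Compounds were tested at 0.195 to 50 uM final (0.5% DMSO).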
# [3] = biological target: Ratio of Nucleoli Translocation and Cytoplasm, AR (gene 367) (UniProt P10275); experiment: UPITT_HCI_U2OS_AR_TIF2_Nucleoli_Cytoplasm_Ratio_Antagonist: University of Pittsburgh U2OS Androgen Receptor-Transcriptional Intermediary Factor 2 (AR-TIF2) Antagonism High Content Imaging Assay for Ratio of Nucleoli Translocation and Cytoplasm (AID 2283999; active means hit-call score of the fitted dose curve at least 0.9, where 1 is the maximum;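 further: antagonists lower the DHT-driven ratio of nucleolar to cytoplasmic red signal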)
# Ratio of Nucleoli Translocation and Cytoplasm, AR (gene 367), sequence (P10275 whole entry, looked up): as the sequence (P10275 whole entry, looked up, the tested form may be a part) above
# In short: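 This antagonist-mode endpoint tracks AR-RFP localisation, the nucleolus-to-cytoplasm intensity ratio, in TIF2-GFP-coexpressing U2OS cells. DMSO stays at or below 0.5%; testing spans 20 uM single-dose and 0.195–50 uM series, with DHT setting the activity baseline.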
# [4] = biological target: Ratio of Nucleoli Translocation and Cytoplasm, AR (gene 367) (UniProt P10275); experiment: UPITT_HCI_U2OS_AR_TIF2_Nucleoli_Cytoplasm_Ratio_Agonist: University of Pittsburgh U2OS Androgen Receptor-Transcriptional Intermediary Factor 2 (AR-TIF2) Agonism High Content Imaging Assay for Ratio of Nucleoli Translocation and Cytoplasm (AID 2284000; active means hit-call score of the fitted dose curve at least 0.9, where 1 is the maximum;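 further: hits raise the red nucleolar to cytoplasm ratio above vehicle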)
# In short: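 Human osteosarcoma U2OS line, AR-RFP plus TIF2-GFP; compounds 0.195–50 uM final, 0.5% DMSO. Readout: nucleolar/cytoplasmic RFP ratio by HCI, positive direction vs DMSO baseline.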
# [5] = CCTE_Shafer_MEA_acute_spike_number: CCTE's Neural Acute Assay for Total Number of Spikes, Shafer Lab (AID 2284008);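 on AC50: curve fitted for decrease in spike count so AC50 reflects inhibitors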
# In short: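 Primary rat cortical neurons on 16-electrode MEA wells; on DIV 13 or 15, 40-min baseline then 40-min recording with compound (0.03-40 uM) at 37 C. Spikes detected at 8x rms noise; percent change versus baseline, DMSO as negative control.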
# [6] = CCTE_Shafer_MEA_acute_firing_rate_mean: CCTE's Neural Acute Assay for Mean Firing Rate, Shafer Lab (AID 2284009);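 further: analyzed for loss of signal so actives lower firing rate relative to DMSO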
# In short: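 Rat cortical neuron cultures matured to DIV 13 or 15, equilibrated 20 min at 37 C, then recorded 40 min for baseline. Compound (0.03-40 uM) added and a further 40 min recorded; percent change in mean firing rate calculated per well.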
# [7] = CCTE_Harrill_HTTr_Viability_MCF7: CCTE's 6-hour Cell Viability Assessment for the High-Throughput Transcriptomics (HTTr) Platform, in MCF-7 cells cultured in DMEM + 10% fetal bovine serum, Harrill Lab (AID 2284010)
# In short: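 Eight-point concentration series, six-hour exposure. Propidium iodide exclusion imaged to assess membrane integrity as a cytotoxicity readout; bidirectional fitting was done with DMSO as negative control and activity baseline.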
# [8] = CCTE_Harrill_HTTr_Apoptosis_MCF7: CCTE's 6-hour Apoptosis Assessment for the High-Throughput Transcriptomics (HTTr) Platform, in MCF-7 cells cultured in DMEM + 10% fetal bovine serum, Harrill Lab (AID 2284011)
# In short: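 MCF-7 cells in DMEM + 10% fetal bovine serum were exposed to chemicals for 6 hours over an eight-point dilution series. Caspase-3/7 activation was imaged by high content imaging with CellEvent Caspase 3/7 Green; bidirectional fitting used DMSO as baseline.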
# [9] = CCTE_Harrill_HTTr_CellCount_MCF7: CCTE's Cell Proliferation Assessment for the High-Throughput Transcriptomics (HTTr) Platform, Harrill Lab (AID 2284012; active means hit-call score of the fitted dose curve at least 0.9, where 1 is the maximum;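 further: count of Hoechst-stained nuclei per well by high-content imaging in MCF-7 cells; cells exposed to compound for six hours; intended direction is loss of nuclei count meaning fewer cells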)
# In short: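 For this full-screen endpoint, MCF-7 cultures received eight compound dilutions for six hours. Well nuclei counts from Hoechst imaging were analyzed relative to DMSO.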
# [10] = CCTE_Shafer_MEA_acute_burst_number: CCTE's Neural Acute Assay for Single-Electrode Bursts, Shafer Lab (AID 2284013)
# In short: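 Percent change in single-electrode burst number per well, from 40-min recordings taken before and after adding compound (0.03-40 uM) to primary rat cortical neurons on MEA plates at DIV 13 or 15, 37 C.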
# [11] = CCTE_Shafer_MEA_acute_burst_duration_mean: CCTE's Neural Acute Assay for Mean Burst Duration, Shafer Lab (AID 2284014);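 further: hits are decreases in mean burst duration relative to DMSO controls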
# In short: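 Rat cortical cultures, DIV 13/15; 40 min baseline, then 40 min with compound (0.03-40 uM), 37 C. Spikes: 300-5000 Hz band-pass, 8x rms threshold. Read-out: % change in mean single-electrode burst duration, DMSO-referenced, loss direction.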
# [12] = CCTE_Shafer_MEA_acute_per_burst_spike_number_mean: CCTE's Neural Acute Assay for Average Number of Spikes Per Burst, Shafer Lab (AID 2284015);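 further: hits are decreases in mean spikes per burst versus baseline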
# In short: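 Rat primary cortical neurons on 48-well MEAs (DIV 13 or 15) were treated with 0.03-40 uM compound at 37 C. Mean spikes per burst over 40 min were recorded before and after exposure and expressed as percent change from baseline, relative to DMSO.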
# [13] = CCTE_Shafer_MEA_acute_interburst_interval_mean: CCTE's Neural Acute Assay for Mean Interburst Interval, Shafer Lab (AID 2284016);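 further: percent change of mean interburst interval versus each well's own pre-dose baseline; curves fitted for decrease in interburst interval relative to DMSO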
# In short: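 Rat primary cortical neurons on 48-well MEAs at DIV 13 or 15 were exposed acutely to 0.03-40 uM. Spikes detected at 8x rms noise, 37 C. Mean interburst interval from 40 min recordings expressed as percent change from 40 min pre-treatment baseline.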
# [14] = CCTE_Simmons_MITO_basal_resp_rate: CCTE's HepG2 Seahorse XF Respirometric Screening Assay at Basal Respiratory State, Simmons Lab (AID 2284001); settings: actives raise or lower the signal
# In short: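 Basal-phase OCR of HepG2 cells on a Seahorse XF96, analysed by bidirectional fit relative to DMSO vehicle; chemicals at 7 concentrations, 125 nM–100 uM final; three biological replicates; fenpyroximate and 2,4-dinitrophenol positive controls.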
# [15] = CCTE_Simmons_MITO_max_resp_rate: CCTE's HepG2 Seahorse XF Respirometric Screening Assay at Maximal Respiratory State [uncoupled], Simmons Lab (AID 2284002); settings: actives raise or lower the signal
# In short: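 HepG2 oxygen consumption was read on a Seahorse XF96 after FCCP uncoupler injection, following test compound injection; 7 concentrations, 125 nM–100 uM final, three biological replicates. Bidirectional fitting against DMSO vehicle baseline.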
# [16] = CCTE_Simmons_MITO_inhib_resp_rate: CCTE's HepG2 Seahorse XF Respirometric Screening Assay at Inhibited Respiratory State [full ETC block], Simmons Lab (AID 2284006); settings: actives raise or lower the signal
# In short: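 Test chemicals at seven final concentrations (125 nM–100 uM) in three biological replicates, with DMSO as vehicle. HepG2 oxygen consumption was then tracked on a Seahorse XF96 for 72 min through FCCP and rotenone/antimycin A phases, with the inhibited-phase rate as the endpoint.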
smiles,measurement,setting,value
CSc1ccc(Oc2ccc(S(N)(=O)=O)cc2CN(C)C)cc1C,outcome,[1],inactive
same,AC50,[2],50 µM (active)
same,outcome,[3],inactive
same,AC50,[4],74.8 µM (active)
same,outcome,[5],inactive
same,outcome,[6],inactive
same,outcome,[7],inactive
same,outcome,[8],inactive
same,outcome,[9],inactive
same,outcome,[10],inactive
same,outcome,[11],inactive
same,AC50,[12],36 µM (active)
same,outcome,[13],inactive
CCCCc1nc2cccnc2n1Cc1ccc(-c2ccccc2-c2nnn[nH]2)cc1,outcome,[7],inactive
same,outcome,[8],inactive
COc1ccc(OC(F)(F)F)cc1CN[C@H]1CCCN[C@H]1c1ccccc1,AC50,[5],1.72 µM (active)
same,AC50,[6],1.73 µM (active)
same,outcome,[7],inactive
same,outcome,[8],inactive
same,AC50,[10],1.89 µM (active)
same,outcome,[11],inactive
same,AC50,[12],5 µM (active)
same,AC50,[13],7.18 µM (active)
Oc1ccccc1O,outcome,[7],inactive
same,outcome,[8],inactive
C/C=C/c1ccc(OC)cc1,outcome,[5],inactive
same,outcome,[6],inactive
same,outcome,[7],inactive
same,outcome,[8],inactive
same,outcome,[9],inactive
same,outcome,[10],inactive
same,outcome,[11],inactive
same,outcome,[12],inactive
same,outcome,[13],inactive
O=C1O[C@H]([C@H](O)CO)C(O)=C1O,outcome,[7],inactive
same,outcome,[8],inactive
NC(=Nc1ccccc1)Nc1ccccc1,AC50,[5],2.02 µM (active)
same,AC50,[6],2.03 µM (active)
same,outcome,[7],inactive
same,outcome,[8],inactive
same,AC50,[10],1.53 µM (active)
same,outcome,[11],inactive
same,outcome,[12],inactive
same,AC50,[13],1.27 µM (active)
CN(C)C(=O)NC1(c2ccccc2)CCN(CCC[C@]2(c3ccc(Cl)c(Cl)c3)CCCN(C(=O)c3ccccc3)C2)CC1,outcome,[5],inactive
same,outcome,[6],inactive
same,outcome,[7],inactive
same,outcome,[8],inactive
same,outcome,[10],inactive
same,AC50,[11],1.07 µM (active)
same,AC50,[12],9.1 µM (active)
same,outcome,[13],inactive
CC(N)=O,outcome,[5],inactive
same,outcome,[6],inactive
same,outcome,[7],inactive
same,outcome,[8],inactive
same,outcome,[9],inactive
same,outcome,[10],inactive
same,outcome,[11],inactive
same,outcome,[12],inactive
same,outcome,[13],inactive
CC(C)NCC(O)c1ccc(O)c(O)c1 (stereo unspecified),outcome,[5],inactive
same,outcome,[6],inactive
same,outcome,[7],inactive
same,outcome,[8],inactive
same,outcome,[9],inactive
same,outcome,[10],inactive
same,outcome,[11],inactive
same,outcome,[12],inactive
same,outcome,[13],inactive
CO[C@@H]1COCC[C@@H]1N[C@@H]1CC[C@@](C(=O)N2CCc3ncc(C(F)(F)F)cc3C2)(C(C)C)C1,outcome,[7],inactive
same,outcome,[8],inactive
CN(C)C(=O)NC1(c2ccccc2)CCN(CC[C@@]2(c3ccc(F)c(F)c3)CN(C(=O)c3ccccc3)CCO2)CC1,AC50,[5],4.16 µM (active)
same,AC50,[6],4.14 µM (active)
same,outcome,[7],inactive
same,outcome,[8],inactive
same,outcome,[9],inactive
same,AC50,[10],4.34 µM (active)
same,outcome,[11],inactive
same,outcome,[12],inactive
same,outcome,[13],inactive
O=C(N[C@@H](c1ccccc1)[C@@H]1CCCCN1)c1cccc(C(F)(F)F)c1Cl,AC50,[5],4.39 µM (active)
same,AC50,[6],4.39 µM (active)
same,outcome,[7],inactive
same,outcome,[8],inactive
same,outcome,[9],inactive
same,AC50,[10],3.29 µM (active)
same,outcome,[11],inactive
same,outcome,[12],inactive
same,AC50,[13],7.65 µM (active)
CCCC(=O)O,outcome,[5],inactive
same,outcome,[6],inactive
same,outcome,[7],inactive
same,outcome,[8],inactive
same,outcome,[9],inactive
same,outcome,[10],inactive
same,outcome,[11],inactive
same,outcome,[12],inactive
same,outcome,[13],inactive
CC(C)COC(=O)CCCCC(=O)OCC(C)C,outcome,[5],inactive
same,outcome,[6],inactive
same,outcome,[7],inactive
same,outcome,[8],inactive
same,outcome,[10],inactive
same,outcome,[11],inactive
same,outcome,[12],inactive
same,outcome,[13],inactive
CC(COCC(C)OC(=O)c1ccccc1)OC(=O)c1ccccc1 (stereo unspecified),outcome,[7],inactive
same,outcome,[8],inactive
CCCCC(CC)CO (stereo unspecified),outcome,[7],inactive
same,outcome,[8],inactive
Cc1cc(Cc2ccc(N)c(C)c2)ccc1N,outcome,[14],inactive
same,AC50,[15],50 µM (active)
same,outcome,[16],inactive
same,AC50,[5],15.8 µM (active)
same,AC50,[6],14.9 µM (active)
same,outcome,[7],inactive
same,outcome,[8],inactive
same,outcome,[10],inactive
same,outcome,[11],inactive
same,AC50,[12],30 µM (active)
same,AC50,[13],35.7 µM (active)
CN(C)CCCN1c2ccccc2Sc2ccc(Cl)cc21,outcome,[5],inactive
same,outcome,[6],inactive
same,AC50,[7],77.1 µM (active)
same,AC50,[8],50 µM (active)
same,outcome,[9],inactive
same,outcome,[10],inactive
same,outcome,[11],inactive
same,outcome,[12],inactive
same,outcome,[13],inactive
